Inconclusive results are not listed. A call without a number means that no potency is given here. The source made the active and inactive calls. Calls follow the shape of the dose curve; as a rule, active = well fitted inhibition curve with a large enough effect; inconclusive = small, poorly fitted or top-dose-only effect; inactive = no such curve, though single readings can be large or run the other way.
target: Tumor susceptibility gene 101 protein (Homo sapiens) (UniProt Q99816); assay: qHTS Assay for Iinhibitors of HIV-1 Budding by Blocking the Interaction of PTAP/TSG101: Hit Validation in TR assay; settings: Tsg101 binding domain + Texas Red-labeled PTAP peptide, fluorescence polarization, 20 min; series mostly up to 57.5 µM
Summary of the method: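 Texas Red-PTAP peptide (50 nM) binding to Tsg101 binding domain (10 uM), both final, in pH 7.5 HEPES buffer, read as polarization after 20 min at room temperature; compounds pinned before peptide addition.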
Potency is read from the fitted curve at half-maximal effect.

Chain of Tumor susceptibility gene 101 protein (Homo sapiens) (Q99816 whole entry, looked up, the tested form may be a part): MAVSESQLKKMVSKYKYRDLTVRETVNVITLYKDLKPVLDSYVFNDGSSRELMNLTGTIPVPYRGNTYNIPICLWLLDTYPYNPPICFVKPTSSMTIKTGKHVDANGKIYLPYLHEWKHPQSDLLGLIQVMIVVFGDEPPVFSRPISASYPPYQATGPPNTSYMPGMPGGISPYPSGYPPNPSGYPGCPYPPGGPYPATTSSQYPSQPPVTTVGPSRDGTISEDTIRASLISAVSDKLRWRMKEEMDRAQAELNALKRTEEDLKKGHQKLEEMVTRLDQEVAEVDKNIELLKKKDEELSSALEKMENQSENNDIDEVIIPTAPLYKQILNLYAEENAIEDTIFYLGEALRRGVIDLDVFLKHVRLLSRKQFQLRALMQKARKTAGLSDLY

Structure (SMILES)	Potency
Cc1cccc(N2C(=O)c3cccc4c(N(C)CCO)ccc(c34)C2=O)c1	inactive
C=CCOn1c(=O)c(-c2cc3ccccc3o2)[n+]([O-])c2ccccc21	inactive
CCSC1=NSC2=NC(=O)/C(=C\c3coc4ccccc4c3=O)C(=N)N12	inactive
CS(=O)(=O)Nc1nc2n(n1)C(c1ccccc1)C=C(c1ccc(Br)cc1)N2 (centres undefined)	inactive
CCCn1c(O)c(N=Nc2ccc3ccccc3n2)c2ccccc21	inactive
CC1CCN(c2ccc3c(c2)S(=O)(=O)c2ccccc2C3=O)CC1	inactive
COc1ccccc1NC(=O)/C(C#N)=C/c1cc([N+](=O)[O-])ccc1N1CCCC1	inactive
Cc1cc[n+](-c2[nH]c(=O)sc2/C=N/NC([S-])=Nc2ccccc2)cc1C	inactive
CCCCn1c(SCC(=O)c2cc(OC)ccc2OC)nc2cc(S(N)(=O)=O)ccc21	inactive
CNc1ccc2c3c(cccc13)C(=O)N(C)C2=O	inactive
Fc1ccc(C2=CC(c3ccco3)n3ncnc3N2)cc1 (centres undefined)	inactive
CCCN1CCN(S(=O)(=O)c2cn(C)nc2C)CC1	inactive
C1=C(c2ccc(-c3ccccc3)cc2)Nc2ncnn2C1c1ccco1 (centres undefined)	inactive
O=C(C1=NN(c2ccccc2)C2C(=O)N(c3cccc(Cl)c3)C(=O)C12)c1ccccc1 (centres undefined)	29.1 µM (active)
COc1ccc(NC(=O)c2nc(-c3ccc(C)cc3)n3c2CCCCC3)cc1	inactive
O=C1/C(=N\S(=O)(=O)c2cccs2)C([n+]2ccccc2)=C([O-])c2ccccc21	inactive
CCN(CC)c1ccc2cc(S(=O)(=O)c3ccc(Cl)cc3)c(=O)oc2c1	inactive
CC(=O)Nc1ccc2cc3ccc(NC(C)=O)cc3nc2c1	inactive
CCc1cc(C(=O)Nc2ccc(OC)nc2)sc1C	inactive
CSC1=NSC2=NC(=O)/C(=C\c3coc4ccccc4c3=O)C(=N)N12	inactive

Structure (SMILES)	Potency
Fc1ccc(C2=CC(c3ccc(Br)o3)n3ncnc3N2)cc1 (centres undefined)	inactive
CCN(CC)S(=O)(=O)c1ccc(C(=O)/C=C/c2ccc(-c3ccc([N+](=O)[O-])cc3)o2)cc1	inactive
CCOc1cc(/C=C(\C#N)c2nc(-c3cccs3)c(NC(C)=O)s2)ccc1O	inactive
O=C(c1ccccc1)[C@@H]1[C@@H]2C(=O)N(c3ccc(F)cc3)C(=O)[C@@H]2C2CCCN21 (some centres undefined)	inactive
Cn1cc(/C=C2\SC(=S)N(NC(=O)c3ccccc3Cl)C2=O)c2ccccc21	inactive
O=C(NCc1ccc(F)cc1)c1cccc2c1C(=O)c1ccc(N3CCC(Cc4ccccc4)CC3)cc1S2(=O)=O	inactive
Cc1cc(/C=C2\SC(=S)N(Cc3ccco3)C2=O)c(C)n1-c1cccnc1	inactive
O=C(CC1CC2CCC1C2)NCc1cccs1 (centres undefined)	inactive
CN(C)CCNc1ccc2ncn3c4ccc(O)cc4c(=O)c1c23	inactive
C=CCn1c(=N)c(S(=O)(=O)c2ccc(C)c(C)c2)cc2c(=O)n3ccccc3nc21	inactive
Cn1c(=O)cc2c3c(c(N4CCCCC4)ccc31)C(=O)c1ccccc1-2	inactive
O=C(CCN1C(=O)/C(=C/c2ccco2)SC1=S)Nc1ccc(O)cc1C(=O)O	inactive
O=c1oc2ccccc2nc1/C=C(\O)c1ccc(Br)cc1	inactive
CCC/C(C#Cc1ccc(N(C)C)cc1)=C1/c2ccccc2C(=O)N1c1ccccc1	inactive
Cn1c(O)c(N=Nc2ccc(F)cc2)c2ccccc21	inactive
COc1ccc(CNC(=O)C(C#N)c2nc3ccccc3nc2N2CCCC2)cc1 (centres undefined)	inactive
COC(CNC(=O)c1ccc2c3c(onc13)-c1ccccc1C2=O)OC	inactive
O=C(O)c1ccccc1-c1ccc(/C=C/c2cc(C(F)(F)F)[nH]c(=O)n2)o1	inactive
O=C1c2cccc3c(O)ccc(c23)C(=O)N1Cc1ccccc1	inactive

Reference: PubChem BioAssay AID651599 (National Center for Advancing Translational Sciences (NCATS), 2012)
